Test [1] can be described thus: Cellular Toxicity (caspase-3) Jurkat (AID 655).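 Note: cells exposed to compound for 16 h at 37 °C before reading.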 The conditions noted are these: Jurkat caspase-3 activation, luminescence, DMSO = 0%, tamoxifen = 100%; at 92.2 µM (top of the series). An outline of the steps:
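Jurkat cells (5000/well) in complete medium were treated with compounds for 16 hr at 37 °C, then Caspase-Glo 3/7 luminescence was read after 20 min at room temperature. Data normalized to DMSO (basal) and 100 uM tamoxifen (100%); AC50 from Hill fit.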

A short description of test [2]: Cell Viability - LYMP2-001 (AID 921).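 Note: 0% = DMSO only and full inhibition = tetraoctylammonium bromide control wells; nearly all actives have a fitted effect of over 70% in size.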 In a few lines:
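Human lymphoblastoid cells (Coriell), 2500 per well, were preincubated 5 hr at 37 C, then exposed to compounds in complete medium for 24 hr at 37 C. Cellular ATP was read by CellTiter-Glo luminescence; AC50 from Hill fits of concentration-response data.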

Test [3] can be described thus: MultiTox-Fluor Cytotoxicity Assay - LYMP1-001 - Live Cells (AID 947).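 Note: 0% = DMSO only and full inhibition = tetraoctylammonium bromide control.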
Test [4] in a line: Cell Viability - LYMP1-003 - Assay at 24 hr (AID 963).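 Note: plate controls were DMSO only for no effect and tetraoctylammonium bromide positive control for full effect.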 An outline of the steps: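 Cytotoxicity is scored as a concentration-dependent fall in ATP-linked luciferase signal in human lymphoblastoid LYMP1-003 cells treated 24 hr at 37 C in complete culture medium.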
Test [5] has as its target Estrogen receptor (Homo sapiens) (UniProt P03372). Description: qHTS assay for small molecule antagonists of estrogen receptor alpha signaling (AID 588513; active = well fitted curve in the direction sought with a large enough effect in the signal ratio, with a control signal flat, not every such curve was filed as active; the % refers to the signal ratio; note: % is set by controls: 0 for no effect and ±100 for the full control effect). An outline of the steps:
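ER-alpha-UAS-bla GripTite HEK 293 cells in medium with 2% charcoal/dextran-treated FBS were preincubated 4 h at 37 C, dosed with compound (1:2 titration), stimulated with 0.5nM 17-beta-estradiol for 18 h, then read by CCF4 beta-lactamase fluorescence.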
A general note: Quantitative high-throughput screening tests each substance at several concentrations.

Test [6] shares this target. Description: qHTS assay for small molecule agonists of estrogen receptor alpha signaling (AID 588514; calls by dose curve;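 note: 0% = vehicle only and 100% = reference agonist; nearly all actives have a fitted effect of over 70% in size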). In a few lines:
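Efficacy is expressed against 20 nM 17-beta-estradiol (100%) and DMSO basal (0%); EC50 from Hill equation. Assay: beta-lactamase reporter in ER-alpha-UAS-bla HEK 293 cells, 18 h compound incubation, CCF4 detection.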

Test [7] deals with Peroxisome proliferator-activated receptor gamma (Homo sapiens) (UniProt P37231). Description: qHTS assay for small molecule agonists of peroxisome proliferator-activated receptor gamma signaling (AID 588536; active = well fitted curve in the direction sought with a large enough effect in the signal ratio, with a control signal flat, not every such curve was filed as active; the % refers to the signal ratio;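 note: 0% = DMSO basal wells and 100% = rosiglitazone at 2 µM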). An outline of the steps:
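Compound treatment: 16 h, 37 C, HEK293 GeneBLAzer cells. Detection: CCF4, 2 h RT. Values: Hill-fit EC50, efficacy as % of 2 uM rosiglitazone.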

For test [8], the target named is Vitamin D3 receptor (Homo sapiens) (UniProt P11473). Description: qHTS assay for small molecule agonists of vitamin D receptor signaling (AID 588543; calls by dose curve;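 note: 0% = DMSO basal and 100% = reference agonist control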). In a few lines: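 GeneBLAzer VDR-UAS-bla HEK293T cells in 2% charcoal-stripped FBS medium were dosed with compound titrations for 16 h at 37 °C; CCF4 β-lactamase readout (405 nm ex, 460/530 nm em). EC50 and efficacy from Hill fits, normalized to 50 nM calcitriol (100%) and DMSO (0%).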

Test [9] in a line: qHTS assay for small molecule agonists of retinoid X receptor alpha signaling (AID 588544; calls by dose curve;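 for activation: 0% = DMSO basal wells and 100% = reference agonist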). The conditions noted are these: HEK293T RXRa-UAS-bla, beta-lactamase reporter, 18 h; 530 nm emission.
The target in test [10] is Retinoic acid receptor RXR-alpha (Homo sapiens) (UniProt P19793). The test is described as above.
Test [11] concerns the target Voltage-gated inwardly rectifying potassium channel KCNH2 (Homo sapiens) (UniProt Q12809). Description: qHTS Assay for Small Molecule Inhibitors of the Human hERG Channel Activity (AID 588834).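 Note: top concentration of the series differs between compounds; % is set by controls: 0 for no effect and ±100 for the full control effect; lower thallium flux fluorescence means stronger hERG block; nearly all actives have a fitted effect of over 50% in size.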 An outline of the steps:
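In hERG-transduced U2OS cells, dye-loaded for 1 hr at room temperature in dark, test compounds incubated 10 min at 37 °C before thallium stimulation. AC50 values derived by Hill modelling of concentration-response.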

A short description of test [12]: qHTS assay for small molecule activators of the p53 signaling pathway (AID 651743; active = well fitted activation curve with a large enough effect in the signal ratio, not every such curve was filed as active; the % refers to the signal ratio; note: potency is the fitted concentration of half-maximal effect; for activation: % of control where 0% means no effect). The conditions noted are these: HCT-116 p53RE-bla, beta-lactamase FRET ratio, 16 h; activation: stronger effect = higher value. An outline of the steps: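 Agonist-mode quantitative HTS in HCT-116 cells carrying a p53-response-element beta-lactamase reporter; 16 h compound treatment at 37 C, then FRET substrate loading for 2 h at room temperature and fluorescence read.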

Test [13] can be described thus: qHTS assay for small molecule disruptors of the mitochondrial membrane potential - 1 hr assay (AID 651754; calls by dose curve; note: % is set by controls: 0 for no effect and ±100 for the full control effect; nearly all actives have a fitted effect of over 35% in size). In a few lines:
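Loss of mitochondrial potential shifts the cationic dye from red mitochondrial aggregates to green cytoplasmic monomers. Cells (HepG2) are treated with compound for 1 hr before a 30 min dye incubation at 37C.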

Test [14] is described as follows: qHTS assay for small molecule disruptors of the mitochondrial membrane potential - 5 hr assay (AID 651755; calls by dose curve; note: % is set by controls: 0 for no effect and ±100 for the full control effect; nearly all actives have a fitted effect of over 40% in size). In a few lines: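 Seed HepG2 overnight, add compound, incubate 5 hr at 37C and 5% CO2, stain 30 min with Mito-MPS, then measure monomer (490/535 nm) and aggregate (540/590 nm) fluorescence.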
Test [15] concerns the target Tumor necrosis factor (Homo sapiens) (UniProt P01375). Description: qHTS assay to identify small molecules that stimulate Tumor Necrosis Factor-alpha (TNF-alpha) secretion (AID 651757; active = well fitted curve in the direction sought with a large enough effect in the signal ratio; the % refers to the signal ratio; note: 0% is about no effect). In a few lines:
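Human monocytic THP-1 cells are plated, treated with compound and held at 37 C for 17 hrs. Labeled anti-TNF-alpha antibody mixture is then added; after 3 hr at room temperature, TR-FRET signal reports secreted TNF-alpha.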

Test [16] in a line: qHTS assay for small molecule agonists of the antioxidant response element (ARE) signaling pathway measured by Nrf2-dependant transcriptional activity (AID 720636; active = well fitted curve in the direction sought with a large enough effect in the repeat runs; an effect the other way counts as inactive or inconclusive; note: % of control where 0% means no effect). In a few lines: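 Quantitative HTS format in HepG2 cells stably expressing an ARE-luciferase reporter; 16 hr compound treatment at 37 C, luciferase signal detected with ONE-Glo.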
Test [17] can be described thus: qHTS assay for small molecule antagonists of the retinoid-related orphan receptor gamma (ROR-gamma) signaling pathway - cell viability counter screen (AID 720652; active = well fitted curve in the direction sought with a large enough effect in the repeat runs; an effect the other way counts as inactive or inconclusive;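 note: CHO reporter cells with doxycycline-induced ROR-gamma expression; compound exposure lasted 16 hr before ATP read; % is set by controls: 0 for no effect and ±100 for the full control effect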). In a few lines:
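Steps: seed CHO cells bearing TET-inducible ROR and ROR response element-luciferase; rest 5 hr at 37 C; add compound, then doxycycline; incubate 16 hr; add CellTiter-Glo and read luminescence as ATP-based viability.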

A short description of test [18]: qHTS assay for cell viability of the p53RE-bla HCT-116 cell line (AID 743292). Note: % is set by controls: 0 for no effect and ±100 for the full control effect; nearly all actives have a fitted effect of over 55% in size. In a few lines:
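Viability of compound-treated p53RE-bla HCT-116 cells is taken from ATP-dependent luciferase luminescence. Treatment lasts 16 h at 37 C after a 5 h settling period; detection follows 30 min at room temperature.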

In test [19] the target is Nuclear receptor subfamily 1 group I member 2 (Rattus norvegicus) (UniProt Q9R1A7). Description: qHTS assay for small molecule activators of the rat pregnane X receptor (rPXR) signaling pathway (AID 651751; call rule not given here; note: 0% is about no effect). The conditions noted are these: rPXR reporter cells, luciferase (One-Glo), 24 h.
A short description of test [20]: qHTS assay for small molecule activators of the human pregnane X receptor (PXR) signaling pathway (AID 720659; call rule not given here; note: 0% is about no effect).

Structures are written as SMILES. Where “and” joins values, the source holds several entries; their conditions need not be identical. Identical values can stand only once. Inconclusive results are not listed. Calls of active or inactive are those of the source. Unless noted, calls come from the whole dose curve; as a rule, active = well fitted curve in the direction sought with a large enough effect; inconclusive = small, poorly fitted or top-dose-only effect, or another doubt; inactive = no such curve, though single readings can be large; an effect the other way counts as inactive or inconclusive.

Estrogen receptor (Homo sapiens), sequence (P03372 whole entry, looked up): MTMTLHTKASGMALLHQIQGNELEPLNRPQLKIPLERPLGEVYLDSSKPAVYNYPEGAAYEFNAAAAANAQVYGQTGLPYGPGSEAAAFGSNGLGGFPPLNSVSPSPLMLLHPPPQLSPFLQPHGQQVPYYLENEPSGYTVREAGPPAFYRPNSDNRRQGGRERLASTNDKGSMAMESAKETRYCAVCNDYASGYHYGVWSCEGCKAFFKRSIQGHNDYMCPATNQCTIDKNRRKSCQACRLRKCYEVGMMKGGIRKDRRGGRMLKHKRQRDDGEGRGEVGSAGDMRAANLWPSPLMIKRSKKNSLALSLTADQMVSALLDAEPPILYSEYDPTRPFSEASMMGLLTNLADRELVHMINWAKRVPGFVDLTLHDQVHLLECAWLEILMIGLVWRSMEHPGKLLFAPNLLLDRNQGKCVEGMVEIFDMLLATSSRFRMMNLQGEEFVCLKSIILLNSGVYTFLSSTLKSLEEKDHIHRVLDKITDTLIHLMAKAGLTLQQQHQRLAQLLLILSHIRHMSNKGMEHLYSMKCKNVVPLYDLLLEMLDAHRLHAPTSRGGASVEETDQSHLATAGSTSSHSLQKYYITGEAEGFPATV
Vitamin D3 receptor (Homo sapiens), sequence (P11473 whole entry, looked up): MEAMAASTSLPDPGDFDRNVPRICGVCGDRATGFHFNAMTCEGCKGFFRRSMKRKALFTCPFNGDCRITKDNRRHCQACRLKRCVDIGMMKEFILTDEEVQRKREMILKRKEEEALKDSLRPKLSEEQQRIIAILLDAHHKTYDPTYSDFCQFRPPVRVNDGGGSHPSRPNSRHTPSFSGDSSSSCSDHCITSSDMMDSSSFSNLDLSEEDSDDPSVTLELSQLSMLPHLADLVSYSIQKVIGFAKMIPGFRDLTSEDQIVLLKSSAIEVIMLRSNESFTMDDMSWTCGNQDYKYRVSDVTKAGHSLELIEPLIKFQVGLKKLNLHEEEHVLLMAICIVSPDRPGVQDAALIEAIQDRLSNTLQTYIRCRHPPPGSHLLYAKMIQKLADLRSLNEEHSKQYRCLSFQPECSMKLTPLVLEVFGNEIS
Peroxisome proliferator-activated receptor gamma (Homo sapiens), sequence (P37231 whole entry, looked up): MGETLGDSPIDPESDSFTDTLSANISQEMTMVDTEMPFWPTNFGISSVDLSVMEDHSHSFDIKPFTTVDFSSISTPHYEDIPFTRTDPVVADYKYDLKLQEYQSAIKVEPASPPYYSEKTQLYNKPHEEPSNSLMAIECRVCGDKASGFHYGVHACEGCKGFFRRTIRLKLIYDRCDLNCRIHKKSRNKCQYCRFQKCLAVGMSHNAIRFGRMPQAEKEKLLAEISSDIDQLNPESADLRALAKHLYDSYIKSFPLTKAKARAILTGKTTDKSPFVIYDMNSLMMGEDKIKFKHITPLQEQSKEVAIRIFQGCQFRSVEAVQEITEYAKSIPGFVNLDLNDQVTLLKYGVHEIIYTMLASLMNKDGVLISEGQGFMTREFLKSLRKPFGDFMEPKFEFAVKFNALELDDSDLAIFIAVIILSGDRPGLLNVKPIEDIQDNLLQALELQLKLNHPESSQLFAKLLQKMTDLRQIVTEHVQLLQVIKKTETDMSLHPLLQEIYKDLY
Voltage-gated inwardly rectifying potassium channel KCNH2 (Homo sapiens), sequence (Q12809 whole entry, looked up): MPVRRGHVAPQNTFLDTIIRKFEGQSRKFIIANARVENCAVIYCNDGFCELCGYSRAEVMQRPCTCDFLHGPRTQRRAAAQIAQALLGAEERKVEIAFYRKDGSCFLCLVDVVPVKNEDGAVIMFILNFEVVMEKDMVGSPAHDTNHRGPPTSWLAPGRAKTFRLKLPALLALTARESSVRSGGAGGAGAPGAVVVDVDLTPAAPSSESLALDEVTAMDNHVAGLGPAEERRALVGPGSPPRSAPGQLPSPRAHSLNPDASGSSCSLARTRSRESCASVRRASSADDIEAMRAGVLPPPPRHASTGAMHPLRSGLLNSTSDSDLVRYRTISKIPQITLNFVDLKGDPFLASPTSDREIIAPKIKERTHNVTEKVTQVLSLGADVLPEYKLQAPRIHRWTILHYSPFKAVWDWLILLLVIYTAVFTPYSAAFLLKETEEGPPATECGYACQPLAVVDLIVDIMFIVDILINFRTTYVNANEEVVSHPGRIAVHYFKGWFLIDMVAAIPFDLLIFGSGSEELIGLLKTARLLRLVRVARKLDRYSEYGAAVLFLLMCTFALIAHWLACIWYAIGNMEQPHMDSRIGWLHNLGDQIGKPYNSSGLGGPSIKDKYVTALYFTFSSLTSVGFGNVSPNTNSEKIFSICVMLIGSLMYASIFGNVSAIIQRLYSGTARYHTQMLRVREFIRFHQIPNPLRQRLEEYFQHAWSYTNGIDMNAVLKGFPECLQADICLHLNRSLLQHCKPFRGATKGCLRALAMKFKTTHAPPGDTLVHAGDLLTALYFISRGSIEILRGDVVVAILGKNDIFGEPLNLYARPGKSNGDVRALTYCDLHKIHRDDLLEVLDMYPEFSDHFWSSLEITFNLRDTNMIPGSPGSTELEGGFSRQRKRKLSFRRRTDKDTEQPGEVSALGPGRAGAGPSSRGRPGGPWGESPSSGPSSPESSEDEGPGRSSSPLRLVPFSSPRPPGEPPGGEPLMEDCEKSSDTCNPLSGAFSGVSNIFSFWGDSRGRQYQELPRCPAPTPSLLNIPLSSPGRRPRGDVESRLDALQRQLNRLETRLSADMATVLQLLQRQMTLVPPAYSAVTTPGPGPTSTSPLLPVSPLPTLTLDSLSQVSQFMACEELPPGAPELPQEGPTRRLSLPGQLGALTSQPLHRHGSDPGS
Nuclear receptor subfamily 1 group I member 2 (Rattus norvegicus), sequence (Q9R1A7 whole entry, looked up): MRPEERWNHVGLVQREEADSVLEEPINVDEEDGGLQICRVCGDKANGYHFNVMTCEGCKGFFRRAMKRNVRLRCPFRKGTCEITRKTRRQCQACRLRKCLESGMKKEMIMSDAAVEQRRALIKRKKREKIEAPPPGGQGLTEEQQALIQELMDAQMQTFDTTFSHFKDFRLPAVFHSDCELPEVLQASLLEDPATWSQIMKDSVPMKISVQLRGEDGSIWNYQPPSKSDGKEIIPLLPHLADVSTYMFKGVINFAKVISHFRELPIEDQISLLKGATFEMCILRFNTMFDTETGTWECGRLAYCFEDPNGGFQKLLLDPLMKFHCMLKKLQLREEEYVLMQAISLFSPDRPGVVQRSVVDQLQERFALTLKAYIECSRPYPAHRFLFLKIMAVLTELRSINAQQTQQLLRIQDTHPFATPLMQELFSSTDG
Tumor necrosis factor (Homo sapiens), sequence (P01375 whole entry, looked up): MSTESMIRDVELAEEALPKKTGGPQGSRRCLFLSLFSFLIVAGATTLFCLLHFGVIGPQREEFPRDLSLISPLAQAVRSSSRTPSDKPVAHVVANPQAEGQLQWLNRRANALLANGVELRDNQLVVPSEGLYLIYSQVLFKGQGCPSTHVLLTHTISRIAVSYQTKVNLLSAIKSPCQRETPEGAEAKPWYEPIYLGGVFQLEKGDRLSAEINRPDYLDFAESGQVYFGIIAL
Retinoic acid receptor RXR-alpha (Homo sapiens), sequence (P19793 whole entry, looked up): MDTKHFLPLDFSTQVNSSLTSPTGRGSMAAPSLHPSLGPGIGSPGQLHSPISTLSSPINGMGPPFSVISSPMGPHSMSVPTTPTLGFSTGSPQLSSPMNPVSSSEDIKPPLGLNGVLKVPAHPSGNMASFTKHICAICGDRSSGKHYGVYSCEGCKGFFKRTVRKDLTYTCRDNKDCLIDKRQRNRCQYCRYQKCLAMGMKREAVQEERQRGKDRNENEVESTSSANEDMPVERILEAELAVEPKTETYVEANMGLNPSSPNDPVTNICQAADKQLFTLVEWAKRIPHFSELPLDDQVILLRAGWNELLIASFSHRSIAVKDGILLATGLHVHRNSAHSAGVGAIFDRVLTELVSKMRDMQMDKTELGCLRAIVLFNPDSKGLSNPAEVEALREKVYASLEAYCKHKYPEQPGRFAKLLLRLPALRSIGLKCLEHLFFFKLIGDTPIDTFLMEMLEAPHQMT

In the case of `Cc1cccc([N+](=O)[O-])c1C`, the caspase-3 activation in [1] is 0.0783% (inactive). Moreover, the Potency entry in test [2], in test [3], in test [4], in test [5], in test [6] and in [11] was “inactive” throughout. For the same compound, the Potency result in test [13], in test [14], in [16], in test [17] and in test [18] was “inactive” in each case. In addition, the compound was called inactive in test [7], in test [8], in [10], in [15] and in [20]. For the same compound, the max response was -8% and -5.71% in test [9]; 1.82% (inactive) and -0.351% (inactive) in [19]. For the same compound, in test [12], the activation was -0.524% (inactive) and 0.427% (inactive).

`CC(=O)OC/C=C(\C)CCC=C(C)C`: the caspase-3 activation in test [1] was 1.05% (inactive). Further, the Potency result in test [3], in test [4], in test [5], in test [6], in test [11] and in [13] was “inactive” throughout. Moreover, the Potency result in test [14], in [16], in test [17] and in test [18] was “inactive” in each case. The result in [7], in test [10], in test [15] and in [20] was inactive. In addition, the max response in test [9] is 4.32% and -5.25%; in test [19], 1.82% (inactive) and -1.93% (inactive). Further, the activation in test [12] was -0.898% (inactive) and 4.78% (inactive).

For the compound `O=[N+]([O-])c1cccc(Cl)c1Cl`, the caspase-3 activation in test [1] was 1.08% (inactive). In addition, the Potency entry in [2], in [3], in test [4], in [5], in [6] and in test [13] was “inactive” in each case. Also, the Potency result in test [14], in test [16], in test [17] and in [18] was “inactive” in each case. For the same compound, the outcome in test [7], in test [8], in test [10], in test [15] and in [20] was inactive. Also, the max response was 6.35% and -11.4% in test [9]; -1.89% (inactive) and -3.78% (inactive) in test [19].

On to `C=Cc1ccccc1Cl`, for which the caspase-3 activation in test [1] was -1.24% (inactive). Also, the Potency result in test [2], in test [3], in test [4], in test [5], in test [6] and in test [11] was “inactive” each time. The Potency entry in [13], in test [14], in [16], in test [17] and in [18] was “inactive” in each case. Also, the result in [7], in test [8], in [10], in [15] and in [20] was inactive. Moreover, the max response in test [9] was -6.66%; in test [19], 1.05% (inactive). For the same compound, the activation in test [12] is -0.152% (inactive).

On to `Cc1ccc(N)c([N+](=O)[O-])c1`, for which the caspase-3 activation in test [1] was -0.471% (inactive). The Potency entry in [2], in test [4], in test [5], in test [6], in test [11] and in [13] was “inactive” in each case. Also, the Potency entry in test [14], in test [16], in [17] and in test [18] was “inactive” throughout. For the same compound, the result in [7], in test [8], in test [10] and in test [15] was inactive. Further, the max response in [9] is -17.4% and -9.33%; in test [19] it was -2.15% (inactive) and -2.21% (inactive).

`c1ccc2c(c1)[nH]c1ccccc12`: in test [1], the caspase-3 activation was 0.344% (inactive). Also, the Potency result in test [2], in [3], in test [4], in test [5], in test [6] and in [11] was “inactive” throughout. The Potency entry in test [14], in test [17] and in [18] was “inactive” throughout. The outcome in [7], in test [10], in test [15] and in test [20] was inactive. Also, the max response in test [9] was 2.28% and -6.27%; in test [19], -0.192% (inactive) and 1.32% (inactive). Moreover, the activation in test [12] is 0.0697% (inactive) and -3.97% (inactive).

For `S=C1NC=NC2N=CNC12` (stereo not drawn), in test [1], the caspase-3 activation is 20.1% (inactive). The Potency entry in test [2], in test [3], in [11], in [13], in test [14] and in test [16] was “inactive” throughout. The compound was classed as inactive in test [8] and in test [20]. For the same compound, the Potency in test [12] is 10 µM (active). For the same compound, the max response in [19] is -8.03% (inactive).

Take `CCC(O)OC(O)CC` (stereo not drawn): the caspase-3 activation in test [1] is 0.389% (inactive) and 0.685% (inactive). Also, the Potency entry in test [2], in [3], in test [4], in [5], in [6] and in [11] was “inactive” throughout. Also, the Potency result in test [13], in test [14], in [16], in test [17] and in test [18] was “inactive” throughout. The result in [7], in [8], in [10], in test [15] and in [20] was inactive. For the same compound, the max response in test [9] was -2.11% and -3.85% and -13.7%; in test [19], -0.225% (inactive) [middle of 4 runs]. In addition, in [12], the activation was 0.0103% (inactive) [middle of 4 runs].

With `CCCCCCCCCCCCCCC1CO1` (stereo not drawn), in [1], the caspase-3 activation was 0.846% (inactive). For the same compound, the Potency result in [2], in test [3], in test [4], in [5], in test [6] and in test [11] was “inactive” each time. The Potency result in test [16], in [17] and in [18] was “inactive” in each case. Further, the result in test [7], in test [8], in [10], in test [15] and in test [20] was inactive. Besides, the max response was -14.5% and -12.1% in [9]; -5.5% (inactive) and 2.15% (inactive) in [19]. The activation in [12] is 0.526% (inactive) and -2.5% (inactive).

Consider `Clc1cc(Cl)c(Cl)cc1Cl`, for which the caspase-3 activation in [1] was 2.8% (inactive). For the same compound, the Potency entry in [2], in test [3], in test [4], in test [5], in [6] and in test [11] was “inactive” throughout. The Potency entry in test [13], in [14], in test [16], in [17] and in test [18] was “inactive” each time. For the same compound, the call in [7], in test [10], in test [15] and in [20] was inactive. The max response in test [9] was 4.21% and -11.5%; in test [19], 1.48% (inactive) and 5.88% (inactive). Moreover, the activation in [12] was -2.65% (inactive) and -1.28% (inactive).

The record behind these values is PubChem BioAssay (NCATS).
